PubChem BioAssay (Tox21)
Records with an inconclusive call do not appear. Where a call stands in place of a potency, no number is given. Values without a mark were called inactive. Active and inactive are the calls of the source. Unless noted, calls follow the shape of the full dose curve. Where a SMILES comes first, the peptide text is derived from it.

Legend:
[1] = target: Nuclear receptor subfamily 1 group I member 3 (Homo sapiens) (UniProt Q14994); test: qHTS assay to identify small molecule agonists of the constitutive androstane receptor (CAR) signaling pathway (AID 1224839; active = well fitted curve in the direction sought with a large enough effect in the repeat runs; an effect the other way counts as inactive or inconclusive; also: nearly all actives have a fitted effect of over 15% in size; also: potency is read from the fitted curve at half-maximal effect;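 as to activation: HepG2 cells stably carrying human CAR and a CYP2B6 luciferase reporter; series mostly up to about 92 µM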)
Chain of Nuclear receptor subfamily 1 group I member 3 (Homo sapiens) (Q14994 whole entry, looked up): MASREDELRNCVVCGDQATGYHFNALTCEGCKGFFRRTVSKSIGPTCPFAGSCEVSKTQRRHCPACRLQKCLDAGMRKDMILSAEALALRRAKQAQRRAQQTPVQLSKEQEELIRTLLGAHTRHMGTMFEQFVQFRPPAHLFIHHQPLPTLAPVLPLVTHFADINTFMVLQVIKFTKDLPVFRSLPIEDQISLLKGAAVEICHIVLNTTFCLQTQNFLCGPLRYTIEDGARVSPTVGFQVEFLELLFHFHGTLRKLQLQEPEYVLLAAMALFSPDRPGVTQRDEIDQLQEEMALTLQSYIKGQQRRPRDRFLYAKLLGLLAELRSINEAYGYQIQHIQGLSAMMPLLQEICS
Procedure, shortened: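 HepG2-CYP2B6-hCAR cells, 2500/well, 4 h pre-incubation; compounds 15 conc.; PK11195 0.75 uM final; 24 h, 37 C/5% CO2; ONE-Glo luciferase read.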

[2] = qHTS assay to identify small molecule antagonists of the estrogen related receptor signaling pathway with the pleiotropic PPARgamma coactivator (PGC) from Tox21 10K library - cell viability counter screen (AID 1224840; active = well fitted cell-killing curve with a large enough effect in the repeat runs, not every such curve was filed as active; also: nearly all actives have a fitted effect of over 40% in size)
Procedure, shortened: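 Fluorescence read-out of CellTiter-Fluor viability reagent, added after cells had been exposed to compound in DMSO for 17.5 h at 37 C; 30 min development at 37 C/5% CO2. Cells: PGC/ERR line, 2,000/well.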

[3] = target: Thyrotropin receptor (Homo sapiens) (UniProt P16473); test: qHTS assay to identify small molecule agonists of the thyroid stimulating hormone receptor (TSHR) signaling pathway (AID 1224843); also: nearly all actives have a fitted effect of over 45% in size
Chain of Thyrotropin receptor (Homo sapiens) (P16473 whole entry, looked up): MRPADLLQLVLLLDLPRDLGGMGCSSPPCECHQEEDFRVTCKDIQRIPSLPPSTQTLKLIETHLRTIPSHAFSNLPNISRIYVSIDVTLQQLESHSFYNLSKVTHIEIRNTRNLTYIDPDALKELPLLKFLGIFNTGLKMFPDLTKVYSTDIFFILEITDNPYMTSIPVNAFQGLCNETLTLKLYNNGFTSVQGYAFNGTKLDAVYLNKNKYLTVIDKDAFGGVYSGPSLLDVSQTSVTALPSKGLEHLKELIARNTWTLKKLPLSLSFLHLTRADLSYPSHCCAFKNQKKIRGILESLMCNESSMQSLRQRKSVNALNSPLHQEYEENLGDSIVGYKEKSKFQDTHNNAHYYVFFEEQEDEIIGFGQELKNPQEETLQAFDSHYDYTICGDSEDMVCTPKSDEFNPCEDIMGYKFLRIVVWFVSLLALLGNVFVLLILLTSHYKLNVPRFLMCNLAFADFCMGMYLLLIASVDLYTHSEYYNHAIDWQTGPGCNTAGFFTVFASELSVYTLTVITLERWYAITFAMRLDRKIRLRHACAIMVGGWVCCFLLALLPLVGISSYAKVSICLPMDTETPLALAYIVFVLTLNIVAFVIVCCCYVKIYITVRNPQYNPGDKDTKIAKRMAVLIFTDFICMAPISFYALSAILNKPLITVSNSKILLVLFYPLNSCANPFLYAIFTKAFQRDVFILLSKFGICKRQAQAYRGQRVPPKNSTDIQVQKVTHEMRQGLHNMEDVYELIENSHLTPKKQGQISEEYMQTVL
Procedure, shortened: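 A cell-based cAMP HTRF format was run in TSHR-transfected HEK293 cells, 800 per well. Treatment: 30 min, room temperature. Detection: 1 h with labelled cAMP and anti-cAMP cryptate. Concentration-response over 15 points, three replicates.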

[4] = qHTS assay to identify small molecule agonists of the hypoxia (HIF-1) signaling pathway - cell viability counter screen (AID 1224844); also: nearly all actives have a fitted effect of over 50% in size
Procedure, shortened: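 CellTiter-Glo luminescence read-out, 30 min RT, taken in the same wells as the beta-lactamase HRE reporter assay; HRE-bla ME-180 cells, 0.5% dialyzed FBS, 17 hr compound treatment at 37C, 5% CO2.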

[5] = qHTS assay to identify small molecule agonists of H2AX (AID 1224845; active = well fitted activation curve with a large enough effect in the signal ratio in the repeat runs, not every such curve was filed as active; the % refers to the signal ratio)
Procedure, shortened: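 Phospho-H2AX Ser139 measured by HTRF (ex 320 nm; em 665 and 620 nm) after 24 hr antibody incubation. Compounds, 15 concentrations, 0.76% DMSO, were applied to CHO-K1 cells for 3hr at 37C before lysis.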

[6] = qHTS assay to identify small molecule agonists of the hypoxia (HIF-1) signaling pathway (AID 1224846; active = well fitted activation curve with a large enough effect in the signal ratio in the repeat runs, not every such curve was filed as active; the % refers to the signal ratio)
Procedure, shortened: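 Beta-lactamase FRET read-out (CCF4-AM substrate) from ME-180 cells carrying an HRE-driven bla reporter, after 17 hrs compound exposure at 37C/5% CO2. Cells were seeded at 2,000 per well in 0.5% dialyzed FBS medium and preincubated 5 hrs.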

[7] = qHTS assay to identify small molecule agonists of H2AX - cell viability counter screen (AID 1224847);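 also: wild-type CHO-K1 cells; top concentration of the series differs between compounds; nearly all actives have a fitted effect of over 30% in size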
Procedure, shortened: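 Cells plated first: CHO-K1, 1000 per well in 10% FBS medium, incubated overnight at 37C. Then 15-point compound titration added (final DMSO 0.76%) for 3 hr. Finally CellTiter-Glo added and luminescence read.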

[8] = qHTS assay to identify small molecule agonists of the estrogen related receptor signaling pathway with the pleiotropic PPARgamma coactivator (PGC) from Tox21 10K library (AID 1224842; active = well fitted curve in the direction sought with a large enough effect in the repeat runs; an effect the other way counts as inactive or inconclusive; also: nearly all actives have a fitted effect of over 15% in size)
Procedure, shortened: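 Luminescence from One-Glo (30 min, room temperature) measured after PGC/ERR cells had 18 h at 37 C with pinned compound (23 nL in DMSO). Cells had been seeded at 2,000 per well and pre-incubated 6 h.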

[9] = qHTS assay to identify small molecule antagonists of the estrogen related receptor (ERR) signaling pathway from Tox21 library (AID 1224848; active = well fitted curve in the direction sought with a large enough effect in the repeat runs; an effect the other way counts as inactive or inconclusive; also: nearly all actives have a fitted effect of over 50% in size)
Procedure, shortened: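 ERR cell line, 2,000 cells/well. 6 h settle, then compound (DMSO) added; 18 h at 37 C; ONE-Glo luminescence after 30 min RT.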

For `COC(=O)CCCCC(CCSS/C(CCO)=C(\C)N(C=O)Cc1cnc(C)nc1N)SC(C)=O` (stereo unspecified), the Potency [1] was “inactive”, the outcome [2] was “inactive” and the outcome [3] was “inactive”. For the same compound, the outcome [4] was “inactive”, the outcome [5] was “inactive” and the outcome [6] was “inactive”. For the same compound, the outcome [7] was “inactive”.
For `C=CCCCC`, the Potency [1] was “inactive”, the outcome [2] was “inactive” and the outcome [3] was “inactive”. The outcome [4] was “inactive”, the outcome [5] was “inactive” and the outcome [6] was “inactive”. The outcome [7] was “inactive”.
For `CCOc1ccccc1OCC1CNCCO1` (stereo unspecified), the Potency [1] was “inactive”, the outcome [2] was “inactive” and the outcome [3] was “inactive”. For the same compound, the outcome [4] was “inactive”, the outcome [5] was “inactive” and the outcome [6] was “inactive”. For the same compound, the outcome [7] was “inactive”.
In the case of `Cn1c(=O)c2c(ncn2CCO)n(C)c1=O`, the Potency [1] is reported as “inactive”, the outcome [2] is reported as “inactive” and the outcome [3] is reported as “inactive”. For the same compound, the outcome [4] was “inactive”, the outcome [5] was “inactive” and the outcome [7] was “inactive”.
In the case of `CCC(C)C(=O)OCCc1ccccc1` (stereo unspecified), the Potency [1] is reported as “inactive”, the outcome [2] is reported as “inactive” and the outcome [3] is reported as “inactive”. The outcome [4] was “inactive”, the outcome [5] was “inactive” and the outcome [6] was “inactive”. For the same compound, the outcome [7] was “inactive”.
With `CCCCCCCCCCCCCCCCCC#N` the Potency [1] was “inactive”, the outcome [2] was “inactive” and the outcome [3] was “inactive”. The outcome [5] was “inactive”, the outcome [6] was “inactive” and the outcome [7] was “inactive”.
For `CO[C@@]1(NC(=O)Cc2cccs2)C(=O)N2C(C(=O)O)=C(COC(N)=O)CS[C@@H]21`, the Potency [1] was “inactive”, the outcome [2] was “inactive” and the outcome [3] was “inactive”. The outcome [4] was “inactive”, the outcome [5] was “inactive” and the outcome [7] was “inactive”.
For `CCC(=O)c1c(O)cc(O)cc1O`, the outcome [2] was “inactive”, the outcome [8] was “inactive” and the outcome [3] was “inactive”. The outcome [4] was “inactive”, the outcome [5] was “inactive” and the outcome [6] was “inactive”. For the same compound, the outcome [7] was “inactive”.
For `C[C@H]1[C@@H](c2ccccc2)NC(=O)N1C`, the Potency [1] was “inactive”, the outcome [2] was “inactive” and the outcome [3] was “inactive”. For the same compound, the outcome [5] was “inactive”, the outcome [6] was “inactive” and the outcome [7] was “inactive”.
For `CC(C)OC(=O)OCOP(=O)(CO[C@H](C)Cn1cnc2c(N)ncnc21)OCOC(=O)OC(C)C`, the Potency [1] was “inactive”, the outcome [2] was “inactive” and the outcome [3] was “inactive”. The outcome [6] was “inactive” and the outcome [7] was “inactive”.
`O=S(=O)(O)c1ccc2c(N=Nc3ccc(S(=O)(=O)O)c4ccccc34)c(O)c(S(=O)(=O)O)cc2c1` showed an activation [1] of 0.066% [at 8.39 µM], a viability change, negative = cytotoxic [2] of -10.3% [at 8.39 µM] and an activation [3] of 3.55% [at 8.39 µM]. It also gave an activity change, negative = cytotoxicity [4] of -2.23% [at 6.97 µM], an activation [6] of -0.322% [at 7.01 µM] and an activity change, negative = cytotoxicity [7] of -5.59% [at 14 µM].
For `CCCCC1CCC(O)CC1` (stereo unspecified), the Potency [1] was “inactive”, the outcome [2] was “inactive” and the outcome [4] was “inactive”. For the same compound, the outcome [5] was “inactive”, the outcome [6] was “inactive” and the outcome [7] was “inactive”.
In the case of `Cc1c(C(=O)c2c[nH]n(C)c2=O)ccc(S(C)(=O)=O)c1C1=NOCC1`, the Potency [1] is reported as “inactive”, the outcome [2] is reported as “inactive” and the outcome [4] is reported as “inactive”. For the same compound, the outcome [5] was “inactive”, the outcome [6] was “inactive” and the outcome [7] was “inactive”.
For `CC(=O)N[C@@H](CO)C(=O)N[C@@H](CC(=O)O)C(=O)N[C@@H](CCCCN)C(=O)N1CCC[C@H]1C(=O)O` (Ac-SDKP-OH), the Potency [1] was “inactive”, the outcome [2] was “inactive” and the outcome [4] was “inactive”. The outcome [5] was “inactive”, the outcome [6] was “inactive” and the outcome [7] was “inactive”.
With `CC(S)C(C)S` (stereo unspecified) the outcome [2] was “inactive”, the outcome [3] was “inactive” and the outcome [4] was “inactive”. For the same compound, the outcome [5] was “inactive”, the outcome [6] was “inactive” and the outcome [7] was “inactive”.
In the case of `COc1cc2c(cc1OC)CN(C(=O)[C@H](C)N[C@@H](CCc1ccccc1)C(=O)O)[C@H](C(=O)O)C2`, the Potency [1] is reported as “inactive”, the outcome [2] is reported as “inactive” and the outcome [3] is reported as “inactive”. The outcome [4] was “inactive”, the outcome [6] was “inactive” and the outcome [7] was “inactive”.
In the case of `OCC(O)CN1CCN(c2ccccc2)CC1` (stereo unspecified), the Potency [1] is reported as “inactive”, the outcome [2] is reported as “inactive” and the outcome [3] is reported as “inactive”. The outcome [4] was “inactive”, the outcome [5] was “inactive” and the outcome [7] was “inactive”.
In the case of `N#Cc1ccccc1O`, the outcome [2] is reported as “inactive”, the outcome [3] is reported as “inactive” and the outcome [4] is reported as “inactive”. The outcome [5] was “inactive” and the outcome [6] was “inactive”.
`CC1(C)CC(OC(=O)CCCCCCCCC(=O)OC2CC(C)(C)NC(C)(C)C2)CC(C)(C)N1` showed an activation [1] of -1.81% [at 19 µM], a viability change, negative = cytotoxic [2] of -0.192% [at 19 µM] and an activation [3] of -8.72% [at 19 µM]. It also gave an activation (H2AX phosphorylation) [5] of 0.0652% [at 31.6 µM], an activation [6] of -0.0727% [at 15.8 µM] and an activity change, negative = cytotoxicity [7] of -4.19% [at 31.6 µM].
For `NCc1ccc(S(N)(=O)=O)cc1`, the Potency [1] was “inactive”, the outcome [2] was “inactive” and the outcome [3] was “inactive”. For the same compound, the outcome [4] was “inactive”, the outcome [5] was “inactive” and the outcome [7] was “inactive”.
In the case of `CC1=C(O)C(=O)C(C)O1` (stereo unspecified), the outcome [2] is reported as “inactive”, the outcome [3] is reported as “inactive” and the outcome [4] is reported as “inactive”. For the same compound, the outcome [5] was “inactive”, the outcome [6] was “inactive” and the outcome [7] was “inactive”.
With `CCn1cc(C(=O)O)c(=O)c2cnc(N3CCCC3)nc21` the activation [1] was -0.437% [at 8.39 µM], the viability change, negative = cytotoxic [2] was 1.85% [at 8.39 µM] and the activation [3] was -1.79% [at 8.39 µM]. For the same compound, the activity change, negative = cytotoxicity [4] was 0.904% [at 6.97 µM], the activation (H2AX phosphorylation) [5] was 0.23% [at 14 µM] and the activity change, negative = cytotoxicity [7] was -5.46% [at 14 µM].
For `CC1CCc2c(N3CCC(O)CC3)c(F)cc3c(=O)c(C(=O)O)cn1c23` (stereo unspecified), the outcome [2] was “inactive”, the outcome [8] was “inactive” and the outcome [3] was “inactive”. The outcome [4] was “inactive”, the outcome [5] was “inactive” and the outcome [6] was “inactive”. The outcome [7] was “inactive”.
With `COc1c2occc2c(OC)c2c(=O)cc(C)oc12` the Potency [1] was 13.3 µM (active), the outcome [2] was “inactive” and the outcome [3] was “inactive”. For the same compound, the outcome [4] was “inactive”, the outcome [5] was “inactive” and the outcome [7] was “inactive”.
In the case of `CC(Oc1cc(Cl)ccc1Cl)C(=O)O` (stereo unspecified), the Potency [1] is reported as “inactive”, the outcome [2] is reported as “inactive” and the outcome [4] is reported as “inactive”. For the same compound, the outcome [5] was “inactive”, the outcome [6] was “inactive” and the outcome [7] was “inactive”.
For `Fc1ccccc1`, the Potency [1] was “inactive”, the outcome [2] was “inactive” and the outcome [3] was “inactive”. The outcome [4] was “inactive”, the outcome [6] was “inactive” and the outcome [7] was “inactive”. For the same compound, the Potency [9] was “inactive”.
